From PubChem BioAssay
Gal4-VP16 FLuc: VP16 counterscreen qHTS for inhibitors of ROR gamma transcriptional activity; Drosophila S2 Gal4-VP16 UAS-luciferase, luminescence, 20 h; Potency, µM (top dose mostly 53.6 µM), for inactives: at the highest dose activity, negative = inhibition, hits mostly inhibitors; 3.5% of 310,000 active;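 note: Gal4-VP16 expression switched on by copper sulfate through the metallothionein promoter; % is set by controls: 0 for no effect and ±100 for the full control effect; nearly all actives have a fitted effect of over 50% in size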
GLP-1R agonist: qHTS of GLP-1 Receptor Agonists; AID 624172, 2012; HEK293 GLP-1R CRE-luciferase, luminescence, 4-6 h; cells express a hypersensitive GLP-1R form; 0.007% of 380,000 active; Glucagon-like peptide 1 receptor (Homo sapiens), P43220; Potency, µM (highest dose often 45.6 µM), without a hit: at the top dose activation, most hits filed as activators; note: % of control where 0% means no effect
RORgamma inh: qHTS for inhibitors of ROR gamma transcriptional activity; Nuclear receptor ROR-gamma (Mus musculus), P51450; Drosophila S2 Gal4-RORgamma UAS-luciferase reporter, 20 h; Potency, µM (doses to about 53.6 µM), without a hit: at the top dose activity change, negative = inhibition, actives largely listed as inhibitors; 5.4% of 310,000 active; AID 2551, 2010; note: % is set by controls: 0 for no effect and ±100 for the full control effect; nearly all actives have a fitted effect of over 60% in size
Target sequence (P51450 whole entry, looked up, the tested form may be a part): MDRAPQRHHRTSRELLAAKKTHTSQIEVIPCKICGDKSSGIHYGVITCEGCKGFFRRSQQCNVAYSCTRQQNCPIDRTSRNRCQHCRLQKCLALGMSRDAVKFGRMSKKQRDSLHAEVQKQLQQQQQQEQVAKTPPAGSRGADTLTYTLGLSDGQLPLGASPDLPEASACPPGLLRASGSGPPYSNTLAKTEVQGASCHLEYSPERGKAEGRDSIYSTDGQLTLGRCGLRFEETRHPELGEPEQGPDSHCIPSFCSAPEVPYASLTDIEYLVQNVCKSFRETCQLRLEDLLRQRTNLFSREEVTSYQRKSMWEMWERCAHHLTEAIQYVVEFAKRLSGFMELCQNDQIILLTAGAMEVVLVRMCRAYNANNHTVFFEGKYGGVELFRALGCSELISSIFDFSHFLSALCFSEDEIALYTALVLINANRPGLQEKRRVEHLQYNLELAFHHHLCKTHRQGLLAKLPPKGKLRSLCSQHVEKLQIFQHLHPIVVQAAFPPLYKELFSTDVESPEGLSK
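Luciferase reporter read in Schneider cells carrying Gal4-RORγ (mouse) and UAS-Photinus luciferase; cells given compound 1 h before 700 uM copper sulfate induction, then incubated 20 h at ambient temperature.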
HEK293 tox: qHTS of GLP-1 Receptor Inverse Agonists: Cytotox Screen | HEK293 cAMP-luciferase reporter cells, luminescence, 24 h | Potency, µM (doses to about 38.3 µM), for the others: top-dose activity change, negative = inhibition, most hits filed as inhibitors | 0.13% of 410,000 active | AID 624418, 2012;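 note: loss of luciferase light is scored as toxicity; % is set by controls: 0 for no effect and ±100 for the full control effect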
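To flag toxic compounds, the library was rerun on cells for 24 hr at 37 deg C and 5% CO2. Viability-linked luminescence was captured 12 min after adding luciferase detection reagent.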
GLP-1R inv ag: qHTS of GLP-1 Receptor Inverse Agonists (Inhibition Mode) | HEK293 GLP-1R CRE-luciferase, luminescence, 24 h; GLP-1R form is constitutively active | Potency, µM (titrated, usually from 38.3 µM), for the others: at the top dose activity change, negative = inhibition, usual class: inhibitors | Glucagon-like peptide 1 receptor (Homo sapiens), P43220 | 1.6% of 410,000 active; note: % is set by controls: 0 for no effect and ±100 for the full control effect; nearly all actives have a fitted effect of over 55% in size
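Constitutively active GLP-1R drives a cAMP-responsive luciferase in stably transfected HEK293 cells; test compounds are added after overnight (12 h) attachment and left 24 hr, and signal loss in luminescence marks inhibition.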
Numbers without * were called inactive; ? = inconclusive; nt = no result given; [ ] = dose if it differs, or a comment. Compounds with a hit are over-represented: about 5.9% of the library has one in this group of screens. Calls come from the whole dose curve; as a rule, active = well fitted curve in the direction sought with a large enough effect; inconclusive = small, poorly fitted or top-dose-only effect, or another doubt; inactive = no such curve, though single readings can be large; an effect the other way counts as inactive or inconclusive. Potency is the fitted concentration of half-maximal effect.

SMILES	Gal4-VP16 FLuc	GLP-1R agonist	RORgamma inh	HEK293 tox	GLP-1R inv ag
CC1=NN(C(=O)c2ccccc2Br)C(O)(c2ccc(Cl)cc2)C1 (configuration not stated)	8.9µM*	11%	4µM*	4%	3.2µM*
O=C(/C=C/c1ccccc1)c1ccccn1	?	-3%	-36%	-3%	0%
N/C(COc1ccccc1)=N\NC(=O)c1cccnc1Oc1ccccc1	1.4µM*	3%	?	-10%	-11%
O=c1c2ccccc2[nH]c(=S)n1CCCN1CCC(Cc2ccccc2)CC1	?	4%	7.9µM*	?	?
CCN(CC)CCOc1ccc(-c2nc3cc(Cl)ccc3s2)cc1	0%	-3%	7%	nt	nt
COc1ccc(CNC(=O)c2nc(S(=O)(=O)Cc3ccccc3)ncc2Cl)cc1	3.5µM*	-13%	5.6µM*	?	?
CN(C(=S)Nc1ccc(F)cc1)C(c1ccccc1)c1ccccc1	?	-7%	11µM*	?	?
CN(CC(O)COc1ccccc1F)C1CCCCC1 (configuration not stated)	1%	14%	-4%	16%	16%
O=S(=O)(NCc1ccncc1)c1ccccc1	16µM*	1%	18%	-7%	-6%
Cc1sc2ncnc(N3CCCCC3)c2c1C	-8%	5%	1%	2%	51%
O=S(=O)(Nc1ccc(-c2ccc(N3CCCC3)nn2)cc1)c1ccc(OC(F)(F)F)cc1	nt	nt	nt	-6%	?
COc1ccc(NC(=S)Nn2cnnc2)c(OC)c1	0%	-2%	?	-8%	11%
CCOc1ccc(-c2nnc(SCC(=O)Nc3cccc(C#N)c3)o2)cc1	nt	nt	nt	1%	35%
O=C1C2CC=CCC2C(=O)N1c1ccc(N2CCN(c3ccccn3)CC2)c([N+](=O)[O-])c1 (configuration not stated)	4.5µM*	5%	-81%	-12%	?
CCOc1ccc(/C=C/C(=O)c2ccccc2)cc1	?	5%	?	12%	-27%
O=C1CCCC(O)=C1C1C2=C(CCCC2=O)OC2=C1C(=O)CCC2	-8%	2%	-6%	-7%[7.66 µM]	-10%[7.66 µM]
Cc1cc(C)nc(Sc2nc(Cl)nc(N(c3ccccc3)c3ccccc3)n2)n1	?	-8%	11µM*	?	?
Cc1cccc(OCCCC(=O)Nc2ccc(S(=O)(=O)Nc3nccs3)cc2)c1C	6%	-17%	?	17%	-8%
CCCCN(C)CCNC(=O)c1cc2c(=O)n(C)c3ccccc3c2n1C	nt	nt	nt	0%	10%
c1cncc(CNc2cc(-c3ccc4c(c3)OCO4)ncn2)c1	4%	nt	0%	nt	nt
O=C(Nc1ccccn1)c1ccc(C(=O)c2ccccc2)cc1	nt	8%	nt	-3%	?
O=C(N/N=C/c1cn(-c2ccccc2)nc1-c1cc2ccccc2o1)c1cccnc1	1.4µM*	10%	4µM*	-24%	?
CCCCCCCC[N+](CCCCCCCC)(CCCCCCCC)CCCCCCCC	2µM*	nt	4.5µM*	nt	nt
Cc1ccnc(Nc2nc3ccccc3o2)n1	7.9µM*	-6%	4.5µM*	?	2.5µM*
COC(=O)c1sc2cccc(F)c2c1S(=O)(=O)Nc1ccc(N(C)C)cc1	nt	nt	nt	-3%	7%
SMILES	Gal4-VP16 FLuc	GLP-1R agonist	RORgamma inh	HEK293 tox	GLP-1R inv ag
CC(C)(C)C1CCC2(CC1)C(Nc1cccc(C(F)(F)F)c1)=NC(=S)N2CC#N (configuration not stated)	13µM*	-6%	18µM*	-6%	0%
CCC1(c2ccccc2)SC(N)=NC1=O (configuration not stated)	nt	-4%	nt	0%	0%
CCN(C(=O)CCS(=O)(=O)c1cc2c(cc1C)NC(=O)CO2)c1cccc(C)c1	nt	21%	nt	2%	-2%
Cc1cccc(C)c1N1CCN(C(=O)c2ccc3c(c2)OCO3)CC1	-5%	-2%	3%	11%	10µM*
CC(=O)c1cn(CCOc2ccccc2C)c2ccccc12	4.5µM*	10%	?	8%	?
CSc1nnc2[nH]c(=O)cc(C)n12	nt	nt	nt	-13%	-5%
COc1ccc(NC(=O)CN2CCN(CC(=O)Nc3ccccc3Cl)CC2)cc1Cl	4%	23%	18%	10%	?
C=CCn1c(C2CCCCC2)n[nH]c1=S	?	-10%	4µM*	?	-2%
COc1cccc(N2CCN(C(=O)c3ccc(NC(=O)c4nsc5ccccc45)cc3)CC2)c1	nt	nt	nt	0%	8.9µM*
O=C(Cc1ccc(F)cc1)Nc1ccccc1Sc1ccccc1	-11%	17%	4%	10%	?
Cc1ccc(S(=O)(=O)CNC(=S)c2cccc(Cl)c2)cc1	?	-5%	22µM*	?	?
Cc1cc(C)c2c(CC(=O)Nc3ccc(F)cc3)coc2c1	nt	nt	nt	-1%	-14%
CCCOc1ccc(C(=O)NC(=S)Nc2nc3ccc(C)cc3s2)cc1	-3%	nt	?	nt	nt
Cc1ccccc1NS(=O)(=O)c1ccc(C(=O)NCC(c2ccco2)N2CCCCC2)cc1 (configuration not stated)	nt	-9%	nt	-1%	10µM*
COc1ccc(NC(=O)Cn2ncc3c4ccccc4n(Cc4ccccc4)c3c2=O)cc1OC	nt	nt	nt	-6%	-3%
CC(C)Cn1c(/C=C/c2ccco2)nc2ccccc21	?	0%	11µM*	-4%	?
Cc1ccc2nc(-c3ccccc3)cc(C(=O)N3CCc4ccccc4C3)c2c1	?	-8%	?	1%	?
CC(Sc1nc2c([nH]c3ccccc32)c(=O)n1-c1ccccc1)c1ccccc1 (configuration not stated)	nt	nt	nt	1%	-18%
COc1cc2nc(SCc3ccc(Cl)cc3Cl)n(Cc3cccs3)c(=N)c2cc1OC	16µM*	2%	?	-9%	-7%
Cc1ccc(S(=O)(=O)NCC(c2ccc(N(C)C)cc2)N2CCCC2)cc1 (configuration not stated)	nt	nt	nt	29%	3%
